Screening data deposited in PubChem by several laboratories.
This is a sample that favours compounds with a hit; in the whole collection about 1.7% have one here.
HDAC3 inhib: blocks human histone deacetylase 3 | recombinant HDAC3, fluorogenic peptide/trypsin coupled, fluorescence | inhibition, % at 8.3 µM | 320,000 tested, 0.15% active; in the data active means inhibition above about 26%, passing the limit was not always enough
Fh CTSL1 inh: blocks F. hepatica cathepsin L1 in PFM18AAP counter-screen. inhibition, % at 5.96 µM. AID 1906. 300,000 tested, 0.49% active. recombinant F. hepatica cathepsin L1, Z-Leu-Arg-MCA fluorescence;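 active means inhibition above the mean of all tested compounds plus 3 SD, set per screening campaign, cut at about 17% in these data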;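 further: 0% = plate median of test compound wells and 100% = 1 µM Z-Phe-Ala-diazomethylketone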
HTR2A ag: activates the mouse 5-HT2A serotonin receptor | 360,000 tested, 0.66% active | P35363 | CHO-K1 mHTR2A beta-arrestin complementation, luminescence; percent of 30 µM serotonin response | activation, % at 7.6 µM | AID 624169;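 active means activation above a run cutoff, the mean activation of all tested compounds plus 3 SD, cut at about 14% in these data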;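 further: 0% = plate median of compound wells and 100% = 30 µM serotonin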
LANA-H2B inh: blocks KSHV LANA binding to histone H2A/H2B; Q9QR71; cell-free LANA-H2A/H2B peptide, fluorescence polarization; inhibition, % (concentration not given with the values); 320,000 tested, 0.6% active; in the data active means inhibition mostly above about 10%, no sharp cut-off; inactive means mostly below about 6.7%
MOR ag counter: counter-screen for mouse HTR2A agonists: human mu opioid receptor agonists | shares compounds with HTR2A ag | U2OS OPRM1 beta-arrestin PathHunter, luminescence; DMSO 0%, DAMGO 9.3 µM 100% | activation, % at 9.3 µM | 2,300 tested, 5.3% active | AID 624380;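 active means mean activation above the mean of DMSO-only wells plus 3 SD, cut at about 0.5% in these data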
Target sequence (P35372 whole entry, looked up): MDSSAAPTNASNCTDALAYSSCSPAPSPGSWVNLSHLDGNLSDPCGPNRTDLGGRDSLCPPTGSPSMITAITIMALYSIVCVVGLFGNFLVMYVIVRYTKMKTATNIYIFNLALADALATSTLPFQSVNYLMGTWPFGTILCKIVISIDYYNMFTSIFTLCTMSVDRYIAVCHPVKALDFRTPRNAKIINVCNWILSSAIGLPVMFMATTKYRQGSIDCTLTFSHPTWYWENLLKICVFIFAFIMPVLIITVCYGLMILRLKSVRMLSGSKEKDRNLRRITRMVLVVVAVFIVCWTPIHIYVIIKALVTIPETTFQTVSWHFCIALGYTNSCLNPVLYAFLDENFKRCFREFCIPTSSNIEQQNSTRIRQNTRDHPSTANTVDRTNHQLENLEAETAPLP
HTR2A ag conf: confirmation of mouse HTR2A serotonin receptor agonists; shares compounds with HTR2A ag; CHO-K1 PathHunter beta-arrestin recruitment, luminescence; DMSO 0%, 30 µM serotonin 100%; activation, % at 7.6 µM; 2,300 tested, 19% active; AID 624381;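 active means mean activation across triplicates above the hit threshold derived in the original primary screen, cut at about 15% in these data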
* marks the source's active call; other numbers are inactive results; u = inconclusive; x = not tested or not shown.

SMILES	HDAC3 inhib	Fh CTSL1 inh	HTR2A ag	LANA-H2B inh	MOR ag counter	HTR2A ag conf
Cc1ccccc1-n1ncc2c1CC(C)(C)CC2NC(=O)C1=CC(=O)CC(C)(C)O1 (configuration not stated)	4	3	32*	-5	-1	-3
CCOC(=O)c1c(C)[nH]c(C)c1S(=O)(=O)N(C)CC(=O)N(C)Cc1ccccc1	-3	5	2	3	x	x
CCOc1ccccc1C(=O)NCC(=O)NNC(=O)c1cccs1	4	x	19*	-2	-1	-5
CCCCN1C(=O)CC2CCOC21C (configuration not stated)	x	x	21*	x	-1	-3
CCOC(=O)c1c(C)nsc1NC(=O)C1CCCCC1	4	2	3	3	x	x
NC(=S)N/N=C/c1ccc2ccccc2c1	6	4	2	5	x	x
Cc1cc(NC(=O)COC(=O)C2CCN(S(=O)(=O)c3cccc(Cl)c3Cl)CC2)no1	-2	-1	24*	-1	-1	-4
COc1ccccc1CNC(=O)COC(=O)Cc1ccc(Br)cc1	-4	x	16*	9	-1	-2
Cc1cc2oc(=O)cc(Cn3ccnc3)c2cc1O	-3	x	2	-2	x	x
CC(=O)c1ccc(N2Cc3ccccc3/C2=N\C(=O)Nc2ccccc2)cc1	3	2	-3	-3	x	x
O=C(O)c1cccc(S(=O)(=O)Nc2ccc3c(c2)OCO3)c1	8	7	1	2	x	x
CN1OC[C@@H]2CN(Cc3ccccc3)[C@H](c3cccc(Oc4ccccc4)c3)C[C@@H]21	x	x	-1	x	x	x
COc1cccc(OCC(O)CN2CCN(c3ncccn3)CC2)c1 (configuration not stated)	19	-3	5	-3	x	x
COc1ccc(NC(=O)CCNS(=O)(=O)c2cc(Br)ccc2Br)cc1S(N)(=O)=O	-4	3	-10	4	x	x
COC(=O)C1=CN(Cc2ccc(OC)c(OC)c2)C=C(C(=O)OC)C1c1ccccc1F	-10	x	17*	1	-1	3
COCCCN1C(=O)C2C(C(=O)Nc3cccc(Cl)c3)C3C=CC2(O3)C1C(=O)NC1CCCCC1 (configuration not stated)	-10	-2	-2	6	x	x
COc1ccc(Cc2nnc(NC(=O)C3CC(=O)N(c4ccccc4)C3)s2)cc1OC (configuration not stated)	0	3	-9	-1	x	x
N=c1sccn1CC(=O)Nc1cccc(Oc2ccccc2)c1	u	6	-4	-1	x	x
Cc1cccc(NC(=O)NCCN2CCN(c3ccccc3)CC2)c1C	6	2	-9	-3	x	x
CCC12CC1(C(=O)OC)C(=O)N1CCc3c([nH]c4ccccc34)C12 (configuration not stated)	x	x	37*	x	0	28*
Cc1ccccc1C(=O)N1CCN(S(=O)(=O)c2cccs2)CC1	0	0	0	5	x	x
O=C1Nc2ccccc2C1=Nc1cccc([N+](=O)[O-])c1	-1	-2	-1	8	x	x
O=C(Nc1ccccc1OC(=O)c1ccc(Cl)cc1)c1ccc(Cl)cc1	10	-2	-3	4	x	x
COc1cc(OC)cc(-c2c(-c3ccc(F)cc3)c3cc(-c4ccc5[nH]ccc5c4)ccc3n2C)c1	-8	x	15*	3	-1	-4
O=C(NCCc1ccccc1)C1CCCN(c2ncnc3c2nc2n3CCCCC2)C1 (configuration not stated)	3	5	15*	-2	-1	-5
SMILES	HDAC3 inhib	Fh CTSL1 inh	HTR2A ag	LANA-H2B inh	MOR ag counter	HTR2A ag conf
CCc1c(C)nn(C(=O)/C(C#N)=C\N(C)C)c1C	0	-3	42*	0	0	2
COc1ccc(CN2CCN(C(=O)c3ccco3)CC2)cc1OC	-6	-4	32*	4	0	82*
O=C1CC[C@@H](C(=O)N2CSC[C@H]2C(=O)O)N1	-8	-3	46*	-3	-1	-4
CCCCN(C(=O)COC(=O)C1(c2ccccc2)CC1)c1c(N)n(CCC)c(=O)[nH]c1=O	x	x	-2	x	x	x
N#CC1=C2SCN(Cc3ccccc3)CN2C(=O)CC1c1ccccc1F (configuration not stated)	u	3	0	-2	x	x
Cn1cc(C(=O)c2ccc(Cl)cc2Cl)cc1C(=O)N/N=C(\N)COc1ccc(Cl)cc1	7	-1	15*	4	0	-3
CC(C)C[C@H]1CN=C(N(C)C)N1CC(C)C	-4	x	24*	1	-1	-2
COc1ccccc1CC(=O)NNC(=O)c1cccs1	-5	-3	15*	-2	-1	-1
CC(C)N1C(=O)CCC1C(=O)NCc1cccs1 (configuration not stated)	-14	0	23*	-1	-1	-3
CN1C2CCC1CC(NS(=O)(=O)c1ccc(C#N)cc1)C2 (configuration not stated)	-4	0	16*	0	-1	-2
CSCCC(c1nc2ccccc2[nH]1)n1c(-c2cc(C(F)(F)F)cc(C(F)(F)F)c2)nc2ccccc21 (configuration not stated)	x	x	19*	x	0.8*	7
Cn1ncc([N+](=O)[O-])c1C(=O)Nc1ccccc1C(=O)O	6	1	-3	4	x	x
COc1ccc(N2CCN(C(=O)COC(=O)COc3ccc(C#N)cc3)CC2)cc1	-1	-5	-2	1	x	x
COc1ccccc1CNC(=O)CNC(=O)c1ccc(Br)o1	-5	-1	6	-1	x	x
O=C(NCc1cccs1)C1CC1	3	0	6	-9	x	x
CC1CCCC(C)N1C(=O)CNCc1ccc2c(c1)OCO2 (configuration not stated)	6	-2	-1	-6	x	x
CCN(CCCNC(=O)C1CCCN(S(=O)(=O)c2cnc[nH]2)C1)c1ccccc1 (configuration not stated)	1	4	18*	2	0	-2
CC(=O)C[C@@H](O)CC(=O)[C@H]1OC(=O)CCCCCc2ccccc21	-3	x	3	1	x	x
COc1ccc(-c2ccc(CCC(=O)O)n2CC2CCCO2)cc1 (configuration not stated)	-3	0	3	6	x	x
Cc1ccsc1CN1CCN(c2ccccn2)CC1	-3	1	35*	-1	-1	98*
CCOc1ccc(C(=S)N2CCCC2)cc1OCC	3	-1	-1	-2	x	x
O=C(CNS(=O)(=O)c1ccc(Br)cc1)N1CCN(Cc2ccccc2)CC1	1	2	15*	-4	0	17*
